# Inconclusive results are not listed. Entries that show only a call come without a potency. Unmarked numbers belong to inactive results. Activity calls are given as the source filed them. Calls come from the whole dose curve; as a rule, active = well fitted inhibition curve with a large enough effect; inconclusive = small, poorly fitted or top-dose-only effect; inactive = no such curve, though single readings can be large or run the other way.
# Assays:
# [1] = test system: Zika virus NS2B-NS3 protease (unlinked complex); test: Primary screen GU Rhodamine qHTS for Zika virus inhibitors: Unlinked NS2B-NS3 protease assay (AID 1347159); conditions: Recombinant ZIKV NS2B-NS3 protease, Rhodamine110 substrate fluorescence; series mostly up to 107 µM; note: nearly all actives have a fitted effect of over 60% in size
# Outline: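 Enzyme 25 nM in Tris-HCl pH 8.0 + 0.01% Tween 20; compounds up to 114 microM, 15 min RT dark; + Rhod110 substrate 1.5 microM; read t0 and 15 min; delta fluorescence → % inhibition → 4-parameter Hill fit.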
# [2] = test system: Zika virus NS2B-NS3 protease (linked construct); test: Primary screen NINDS Rhodamine qHTS for Zika virus inhibitors (AID 1347160); conditions: purified NS2B-NS3 protease, Rhodamine110 substrate fluorescence; series mostly up to 57.1 µM; note: nearly all actives have a fitted effect of over 55% in size
# Outline: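 Enzyme (25 nM, linked NS2B-NS3) was preincubated 15 min with compound in 10 mM Tris-HCl pH 8.0, 0.01% Tween 20. Rhodamine110 substrate (1.5 microM) was then added and fluorescence read at start and after 15 min.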
Compound,Potency [1],Potency [2],"activity change, negative = inhibition [1]","activity change, negative = inhibition [2]"
CC(C)S(=O)(=O)NC[C@H](C)c1ccc(-c2ccc(CCNS(C)(=O)=O)cc2)cc1,inactive,inactive,,
COc1ccc(C#Cc2ccc(C(=O)N3CCC[C@@H](CO)C3)cc2)cc1,inactive,inactive,,
COc1ccc(-c2cnc3c(-c4cccc5ncccc45)cnn3c2)cc1,inactive,inactive,,
COCCNCc1ccc(-c2cc3nccc(Oc4ccc(NC(=O)C5(C(=O)Nc6ccc(F)cc6)CC5)cc4F)c3s2)nc1,inactive,inactive,,
CC[C@H]1CN(c2nc(N)c(C(N)=O)nc2Cl)CCN1C1CCN(Cc2ccc(Cl)cc2)CC1,inactive,inactive,,
Cc1nc2ccc(-n3ncc(C(=O)c4cc5ccccc5[nH]4)c3N)cc2[nH]1,inactive,inactive,,
Cc1nc(C#Cc2ccnc(Cl)c2)c(C)n1-c1ccc(OC(F)(F)F)cc1,inactive,inactive,,
OC(CC1c2ccccc2-c2cncn21)C1CCCCC1 (stereo not given),inactive,inactive,,
O=C(NCCCN1CCC2(CC1)OCc1ccccc12)[C@H]1CCCN1Cc1ccccc1,inactive,inactive,,
C=CC(C)(O)CC/C=C(\C)C(=O)OC1C(O)C(CO)OC(OC(=O)C23CCC(C)(C)CC2C2=CCC4C5(C)CCC(OC6OC(COC7OCC(OC(C)=O)C(O)C7OC7OC(COC(C)=O)C(O)C(O)C7OC(C)=O)C(O)C(O)C6OC6OCC(O)C(O)C6O)C(C)(C)C5CCC4(C)C2(C)C(O)C3O)C1OC1OCC(OC2OCC(O)C(OC3OCC(O)C(O)C3O)C2O)C(O)C1O (stereo not given),,,23.6% [at 19.1 µM],-13.7% [at 10.7 µM]
